G9a inh: inhibitors of human histone lysine methyltransferase G9a | G9a H3K9 monomethylation, AlphaScreen, 2 h | Potency, µM (series often up to 102 µM), for the others: at the top dose activity, negative = inhibition, actives largely listed as inhibitors | 350,000 compounds, 8.8% hits | AID 504332; further: on the % scale 0 is the no-effect control and ±100 the full control effect; nearly all actives have a fitted effect of over 75% in size
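Methyltransferase reactions run at room temperature for 2 h (20 nM enzyme, 500 nM biotin-H3K9 peptide, 20 uM SAM) after a 15 min compound preincubation; product detected by AlphaScreen beads and anti-H3K9me1 antibody.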
JMJD2A Tudor: inhibitors of human JMJD2A Tudor domain; O75164; AlphaScreen JMJD2A-Tudor / H3K4me3 peptide binding; Potency, µM (series often up to 114 µM), without a hit: top-dose activity change, negative = inhibition, usual class: inhibitors; 390,000 compounds, 4.4% hits; AID 504339; further: on the % scale 0 is the no-effect control and ±100 the full control effect; nearly all actives have a fitted effect of over 50% in size
HP1b binding inh: inhibitors of HP1-beta chromodomain binding to methylated histone tails; P83916; AlphaScreen HP1-beta / biotin-H3K9me3 peptide binding; Potency, µM (highest dose often 114 µM), inactives show at the top dose activity change, negative = inhibition, actives largely listed as inhibitors; 390,000 compounds, 0.56% hits; further: nearly all actives have a fitted effect of over 70% in size
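HP1-beta protein (50 nM final) preincubated 30 min at room temperature with biotinylated H3(1-18)K9me3 peptide (50 nM) in PBS pH 7.4, 0.01% Tween-20, then compound added for 30 min. AlphaScreen streptavidin donor/nickel chelate acceptor beads (10 ug/mL final), 30 min dark, luminescence read.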
GLS inh: glutaminase GLS (human) inhibition; 410,000 compounds, 0.21% hits; O94925; GLS enzymatic activity, qHTS titration; Potency, µM (series often up to 45.5 µM), for the others: at the top dose activity change, negative = inhibition, usual class: inhibitors; further: on the % scale 0 is the no-effect control and ±100 the full control effect
Target sequence (O94925 whole entry, looked up): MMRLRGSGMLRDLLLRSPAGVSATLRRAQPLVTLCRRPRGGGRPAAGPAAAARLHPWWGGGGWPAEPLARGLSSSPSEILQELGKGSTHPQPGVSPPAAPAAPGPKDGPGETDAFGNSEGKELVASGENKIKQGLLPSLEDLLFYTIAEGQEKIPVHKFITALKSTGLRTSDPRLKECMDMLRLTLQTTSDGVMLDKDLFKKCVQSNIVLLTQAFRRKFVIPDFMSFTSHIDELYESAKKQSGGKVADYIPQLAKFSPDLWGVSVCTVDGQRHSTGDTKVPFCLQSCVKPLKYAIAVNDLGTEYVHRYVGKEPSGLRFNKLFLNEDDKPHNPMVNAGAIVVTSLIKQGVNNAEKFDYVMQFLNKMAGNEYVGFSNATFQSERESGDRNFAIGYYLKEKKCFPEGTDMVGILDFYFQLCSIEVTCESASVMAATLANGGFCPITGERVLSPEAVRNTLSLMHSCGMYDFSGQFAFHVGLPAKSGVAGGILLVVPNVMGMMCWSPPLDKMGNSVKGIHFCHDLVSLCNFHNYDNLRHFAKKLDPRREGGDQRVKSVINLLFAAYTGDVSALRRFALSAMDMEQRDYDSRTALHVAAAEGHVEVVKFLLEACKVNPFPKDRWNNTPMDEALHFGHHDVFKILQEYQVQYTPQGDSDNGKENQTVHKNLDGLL
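Read-out is an Amplex red fluorescence increase coupled through glutamate oxidase and HRP, measured before and after 30 min room-temperature incubation. hKGA is in 45 mM KH2PO4 (pH 8.2) with 0.02% Tween-20; glutamine added as 1mM solution.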
BAZ2B block: blocks human BAZ2B | 360,000 compounds, 4.4% hits | Potency, µM (titrated, usually from 114 µM), for the others: at the highest dose activity change, negative = inhibition, most hits filed as inhibitors | AlphaScreen BAZ2B-H3K14Ac peptide displacement | Q9UIF8; further: on the % scale 0 is the no-effect control and ±100 the full control effect; nearly all actives have a fitted effect of over 60% in size
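Inhibition is scored as reduced AlphaScreen emission. The BAZ2B/b-H3(5-23)K14Ac complex (50 nM each) in PBS pH 7.4, 0.01% Tween-20 meets compound (up to 110 uM) for 30 min at RT before bead addition.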
The depositor's hits bear a star; ? = inconclusive; / = no result shown; ! = not confirmed by another sample; [ ] = remark or other dose. A selection: hits, their analogues and other compounds. The true share with any hit is near 10%. The call rests on the fitted dose curve; in most records, active means well fitted curve in the direction sought with a large enough effect; inconclusive means small, poorly fitted or top-dose-only effect, or another doubt; inactive means no such curve, though single readings can be large; an effect the other way counts as inactive or inconclusive. Potency means the concentration at half of the fitted maximal effect.

SMILES	G9a inh	JMJD2A Tudor	HP1b binding inh	GLS inh	BAZ2B block
CC(=O)c1ccc(OCC(=O)OCC(=O)c2ccc(S(=O)(=O)N3CCCCC3)cc2)cc1	/	/	/	-3.7%	/
COc1ccc(-c2nc(CS(=O)(=O)CC(=O)Nc3cccc(C(C)=O)c3)c(C)o2)cc1	20µM*	-30.3%	21.4%	-0.3%	-10.0%
COC(=O)c1cc2c(-c3ccccc3)cc3ccccn3c-2c1C(=O)OC	12.6µM*	44.7µM*	?	2.2%	12.6µM*
CCC1CCc2c(sc(NC(=O)C3c4ccccc4Oc4ccccc43)c2C(=O)OC)C1 (stereo not given)	-39.5%[59 µM]	-19.9%	7.3%	0.0%	-22.0%
NC(=O)C1CCN(c2nc(-c3ccccc3N)cs2)CC1	?	-14.3%	49.2%	2.1%	?
S=C1NC(c2ccccc2)=CC(c2ccccc2)N1 (stereo not given)	31.6µM*	-28.5%	18.2%	0.7%	?
Nc1nn(-c2ccccc2)c(N)c1N=Nc1ccc2c(c1)OCO2	?	50.1µM*	17.8µM*	-12.1%	31.6µM*
Cc1cccc(NC(=O)c2sc3nc4n(c(=O)c3c2C)N=C(c2ccc(F)cc2)CS4)c1C	10.7%[59 µM]	-8.7%	7.0%	-12.0%	-1.3%
CCn1c(SCC(=O)N2CCN(c3ccc(Cl)cc3)CC2)nc2ccccc2c1=O	2µM*	-31.5%	-18.9%	0.7%	50.1µM*
CC(C)(C)NC(=O)CN(Cc1ccc2c(c1)OCO2)C(=O)CNS(=O)(=O)c1ccccc1	17.3%	79.4µM*	6.1%	-4.8%	0.3%
Cc1ccc2c(c1)NC(=O)C(CC(=O)NCCCN1CCCC1)O2 (stereo not given)	-5.5%	-25.4%	39.1%	2.0%	-5.7%
O=c1[nH]cc(-c2ccc(Br)cc2)n1Cc1ccccc1	11.2µM*	-27.5%	-37.5%	-2.0%	?
COc1ccc(N2CCN(C(CNC(=O)C(=O)NC3CC3)c3ccco3)CC2)cc1 (stereo not given)	44.7µM*	-5.5%	29.7%	4.8%	-25.0%
CCCCNC(=O)CCC(=O)Nc1ncc(-c2ccc(C)cc2)n1C	3.4%	?	7.6%	-3.5%	?
COc1cccc(CNC(=O)Cc2csc3ccccc23)c1OC	-4.9%[59 µM]	-9.1%	42.2%	3.6%	0.5%
CC1(C)S[C@@H]2[C@H](NC(=O)Cc3ccccc3)C(=O)N2[C@H]1C(=O)O	21.0%	-8.6%	6.7%	1.2%	-30.6%
CC(=O)c1ccc(NC(=O)c2nn(C)c3c2COc2ccccc2-3)cc1	?	-29.5%	2.8%	2.1%	?
S=C1NC(c2cccs2)=CC(c2ccc(Br)cc2)N1 (stereo not given)	15.8µM*	?	-16.0%	?	?
COc1ccc(S(=O)(=O)N2CCCOC2CNC(=O)C(=O)NCCCN2CCOCC2)cc1 (stereo not given)	/	-4.1%	12.7%	7.0%	6.4%
COc1ccc(-c2nc3scc(CCNS(=O)(=O)c4c(C)cc(C)cc4C)n3n2)cc1OC	-3.2%[59 µM]	-11.4%	37.3%	7.8%	-21.4%
Cc1ccc(S(=O)(=O)N2CCN(C(=O)COC(=O)CCOc3ccccc3C)CC2)cc1	9.7%[0.501 µM]	2.1%	27.0%	5.0%	3.4%
COc1ccc(NC(=O)CC(=O)Nc2ccc(OC)cc2OC)c(OC)c1	1.6%[12.7 µM]	-7.4%	24.5%	-0.7%	5.2%
O=C(Cc1cccs1)N(c1ccc(Br)cc1)C1C=CS(=O)(=O)C1 (stereo not given)	3.5%	20µM*	-4.9%	0.0%	-15.9%
Oc1ccc(-c2n[nH]c(=S)n2Cc2ccccc2)cc1	1.12µM*	31.6µM*	-8.4%	-1.5%	1.4%
CCOc1c(Br)cc(CNc2ccc3c(c2)OCCO3)cc1OC	3.16µM*	50.1µM*	-80.6%	9.5%	35.5µM*
SMILES	G9a inh	JMJD2A Tudor	HP1b binding inh	GLS inh	BAZ2B block
COC(=O)C1=C(C)N(C)C(=O)/C1=C\c1ccco1	-7.7%[59 µM]	-21.9%	-7.3%	-3.2%	?
Cc1ccc(NC(=O)c2ccco2)c(NC(=O)c2ccccc2C)c1	15.6%	50.1µM*	31.9%	-0.8%	-2.3%
O=C1/C(=C\c2cccc(O)c2O)SC(=S)N1Cc1ccccc1	4.47µM*	12.6µM*	?	23.8%	20µM*
Cc1sc2nc(-c3ccncc3)[nH]c(=O)c2c1-c1ccccc1	15.9%[59 µM]	/	/	/	3.8%
COc1cccc(/C=c2\sc3nc(-c4cccs4)nn3c2=O)c1OC	-42.3%[59 µM]	-20.8%	-18.8%	-0.1%	-24.0%
CC(C)Sc1ncc(Cl)c(C(=O)Nc2ccc(S(=O)(=O)N(C)c3ccccc3)cc2)n1	?	-33.0%	0.6%	3.0%	-35.1%
COc1ccc(C2c3[nH]c4ccccc4c3CCN2CCCn2cccn2)c(F)c1 (stereo not given)	?	-35.2%	-22.7%	-1.6%	-37.6%
CCCc1nc2nc(C)c(NS(=O)(=O)c3ccc(F)cc3)c(=O)n2[nH]1	8.2%	-5.6%	23.7%	55.8%	1.6%
O=C(Nc1ccnn1C1CCN(CC2CC=CCC2)CC1)c1ccccc1 (stereo not given)	6.2%[12.7 µM]	2.3%	50.7%	-5.6%	3.3%
COc1ccc(C2Nc3ccccc3NC3=C2C(=O)CC(C)(C)C3)cc1O (stereo not given)	-16.2%	12.6µM*	-5.2%	12.6µM*	-1.2%
COc1ccc(N2CCC(CNC(=S)Nc3ccc(C)cc3C)C2)cc1 (stereo not given)	?	28.2µM*	?	29.1%	15.8µM*
CC(C)(C)NC(=O)/C(=C/c1ccco1)c1ccccc1	30.3%[0.501 µM]	4.8%	22.2%	5.9%	?
CCc1ccccc1N1C(=O)N(Cc2ccccc2C)c2ccccc2S1(=O)=O	-5.5%[59 µM]	5.3%	29.2%	6.7%	2.2%
CCN1CCSc2ccc(C(=O)NCc3ccc(OC(C)C)cc3)cc21	44.7µM*!	-20.4%	20.7%	1.5%	-32.2%
COC(=O)[C@]1(Cc2ccccc2)N[C@H](CN(C)S(=O)(=O)c2ccc(-c3ccccc3)cc2)[C@@H]2C(=O)N(C)C(=O)[C@@H]21	/	-20.5%	14.0%	4.6%	/
O=C(O)/C=C/C(=O)Nc1c(F)cccc1F	50.1µM*	-6.0%	60.4%	-3.1%	-0.4%
COC(=O)c1[nH]c(C)c(/C(O)=C2\C(=O)C(=O)N(CCN(C)C)C2c2ccco2)c1C (stereo not given)	?	-5.6%	35.4%	-0.1%	-0.6%
CCc1ccc(-n2c(C)nc3cc(C(=O)NCc4cccnc4)ccc32)cc1	50.1µM*	-30.5%	22.3%	-5.6%	-22.3%
CCN(CC)CCC12CC(C)OC1=Nc1ccccc1NC2=O (stereo not given)	/	/	/	7.6%	/
CCc1ccc(CNC(=O)C2CCN(S(=O)(=O)N3CCCCC3)CC2)cc1	/	/	/	-0.3%	/
Cc1ccc(NC(=O)CSc2nncn2C)c(C)c1	3.8%[59 µM]	-9.0%	27.6%	-5.1%	2.3%
Cc1cc(OCC(=O)OCC(=O)NCC2CCCO2)ccc1Cl (stereo not given)	13.1%[2.33 µM]	9.8%	35.5%	1.8%	13.8%
O=C(CSc1nnc(-c2ccncc2)s1)Nc1ccc(Cl)c(C(=O)O)c1	50.1µM*	-18.3%	-1.9%	3.6%	?
CN(C(=O)CSc1nnc(-c2ccco2)n1C)C1CCCCC1	?	7.6%	26.4%	-6.4%	9.0%
Cc1ccc2nc3c(c(N)c2c1)CCN3C	8.91µM*	25.1µM*	35.5µM*	3.2%	79.4µM*
CCOC(=O)CSc1nnc(CNC(=O)c2cccs2)n1-c1cccc(C)c1	-9.4%[12.7 µM]	1.5%	26.8%	-2.0%	-0.2%

Screens as filed in PubChem BioAssay.
